Experimental data: PubChem BioAssay (EPA / NIEHS)
Inconclusive results are not listed. The source made the active and inactive calls. How the source made its calls, unless noted: active means hit-call score of the fitted dose curve at least 0.9, where 1 is the maximum; inconclusive means response in the unintended direction; inactive means score below 0.9.

Experiments:
[1] = biological target: Estrogen receptor (Homo sapiens) (UniProt P03372); assay: OT_ER_ERaERa_1440: Odyssey Thera (OT) 24-hour HEK293T Protein-Complementation Assay for Estrogen Receptor-alpha/-alpha Homodimer (AID 2283349);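 further: hits raise fluorescence above DMSO for agonists and antagonists alike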
Estrogen receptor (Homo sapiens), sequence (P03372 whole entry, looked up, the tested form may be a part): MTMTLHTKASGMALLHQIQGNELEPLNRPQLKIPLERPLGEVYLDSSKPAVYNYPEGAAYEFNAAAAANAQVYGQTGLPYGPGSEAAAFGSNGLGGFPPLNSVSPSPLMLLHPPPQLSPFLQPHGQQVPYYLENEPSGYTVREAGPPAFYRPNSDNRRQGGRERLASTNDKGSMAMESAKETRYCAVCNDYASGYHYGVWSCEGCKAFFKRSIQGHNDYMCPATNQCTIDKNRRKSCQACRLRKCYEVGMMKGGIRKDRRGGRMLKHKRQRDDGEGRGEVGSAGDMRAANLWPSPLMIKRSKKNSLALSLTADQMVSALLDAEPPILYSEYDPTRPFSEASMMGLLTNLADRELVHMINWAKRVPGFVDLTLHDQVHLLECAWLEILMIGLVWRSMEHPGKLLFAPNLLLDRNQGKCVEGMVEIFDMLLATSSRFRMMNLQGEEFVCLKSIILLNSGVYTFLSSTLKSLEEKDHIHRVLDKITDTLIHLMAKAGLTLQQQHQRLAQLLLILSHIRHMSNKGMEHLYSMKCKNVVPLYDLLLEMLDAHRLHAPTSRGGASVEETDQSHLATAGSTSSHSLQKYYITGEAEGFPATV
Method in brief: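 HEK293T, stable ERα LBD (aa 310-547) homodimer PCA; 24 h compound exposure; mean fluorescence intensity (nuclear for agonists, nuclear plus cytoplasmic for antagonists) vs vehicle; positive fitting direction, DMSO baseline.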

[2] = biological target: Estrogen receptor (Homo sapiens) (UniProt P03372); assay: OT_ER_ERaERa_0480: Odyssey Thera (OT) 8-hour HEK293T Protein-Complementation Assay for Estrogen Receptor-alpha/-alpha Homodimer (AID 2283351);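 further: rise in fluorescence from reassembled reporter fragments on ERα LBD homodimer in nucleus or whole cell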
Method in brief: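 Read-out: fluorescence intensity rise relative to DMSO, nuclear for agonists, nuclear plus cytoplasmic for antagonists. Construct is the ERα LBD (aa 310-547) homodimer fragment-complementation pair, stably expressed in HEK293T; exposure 8 h.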

[3] = biological target: Estrogen receptor (Homo sapiens) (UniProt P03372); assay: OT_ERa_GFPERaERE_0480: Odyssey Thera (OT) 8-hour HeLa Transcription Induction Assay for Estrogen Receptor (AID 2283381; active means hit-call score of the fitted dose curve at least 0.9, where 1 is the maximum; inactive means score below 0.9)
Method in brief: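 GFP-ERE reporter, HeLa, 8 h exposure. Readout: fluorescence microscopy, high-content image analysis. Fit direction positive vs DMSO negative control.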

[4] = biological target: Estrogen receptor (Homo sapiens) (UniProt P03372); assay: OT_ERa_GFPERaERE_0120: Odyssey Thera (OT) 2-hour HeLa Transcription Induction Assay for Estrogen Receptor (AID 2283382)
Method in brief: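 Fluorescence microscopy read-out: inducible fluorescent protein reporter in HeLa cells, imaged 2 h post-dose. Signal increase over DMSO negative control fitted as single primary endpoint via high content image analysis.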

[5] = biological target: Estrogen receptor beta (Homo sapiens) (UniProt Q92731); assay: OT_ER_ERbERb_0480: Odyssey Thera (OT) 8-hour HEK293T Protein-Complementation Assay for Estrogen Receptor-beta/-beta Homodimer (AID 2283357);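 further: active means signal gain over DMSO baseline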
Estrogen receptor beta (Homo sapiens), sequence (Q92731 whole entry, looked up, the tested form may be a part): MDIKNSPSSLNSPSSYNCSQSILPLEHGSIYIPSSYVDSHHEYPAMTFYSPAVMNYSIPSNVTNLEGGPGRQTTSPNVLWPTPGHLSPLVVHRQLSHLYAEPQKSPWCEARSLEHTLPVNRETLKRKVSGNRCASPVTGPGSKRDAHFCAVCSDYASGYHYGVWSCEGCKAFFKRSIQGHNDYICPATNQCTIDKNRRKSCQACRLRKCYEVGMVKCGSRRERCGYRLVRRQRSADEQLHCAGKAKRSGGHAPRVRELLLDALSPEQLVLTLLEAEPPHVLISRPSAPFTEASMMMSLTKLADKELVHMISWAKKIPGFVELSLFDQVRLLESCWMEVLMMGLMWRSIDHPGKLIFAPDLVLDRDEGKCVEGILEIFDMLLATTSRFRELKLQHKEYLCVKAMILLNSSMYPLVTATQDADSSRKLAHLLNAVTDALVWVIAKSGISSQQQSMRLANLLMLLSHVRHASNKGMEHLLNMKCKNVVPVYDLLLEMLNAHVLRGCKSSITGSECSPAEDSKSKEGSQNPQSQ
Method in brief: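 ER-beta LBD homodimer PCA stably expressed in HEK293T; 8 h compound exposure, then formaldehyde fixation and Draq5 staining. Gain in nuclear/cytoplasmic fluorescence intensity versus DMSO vehicle, read on laser scanning cytometer.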

[6] = biological target: human Peroxisome Proliferator-activated Receptor alpha (PPARa), PPARA (gene 5465) (UniProt Q07869); assay: NVS_NR_hPPARa: NovaScreen (NVS) Nuclear Receptor Binding Assay for human Peroxisome Proliferator-activated Receptor alpha (PPARa) (AID 2283359);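 further: activity means loss of TR-FRET signal versus DMSO baseline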
Method in brief: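 Loss of TR-FRET binding signal relative to DMSO was measured 1 h after chemical addition to extracted receptor protein. Chemicals were first tested in duplicate at 25 uM, and actives were followed up in concentration series.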

[7] = biological target: Estrogen receptor beta (Homo sapiens) (UniProt Q92731); assay: OT_ER_ERbERb_1440: Odyssey Thera (OT) 24-hour HEK293T Protein-Complementation Assay for Estrogen Receptor-beta/-beta Homodimer (AID 2283380);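 further: scored as signal increase over DMSO baseline for both agonists and antagonists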
Method in brief: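 Fluorescence increase, nuclear for agonists or whole-cell for antagonists, relative to DMSO vehicle, quantified by laser scanning cytometer after fixation and Draq5 staining. Readout from 24 h treatment of HEK293T cells carrying complementation-paired ER beta LBD (aa 310-547).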

[8] = biological target: Androgen Receptor/SRC-1 Co-activator, AR (gene 367) (UniProt P10275); assay: OT_AR_ARSRC1_0480: Odyssey Thera (OT) 8-hour HEK293T Protein-Complementation Assay for Androgen Receptor/SRC-1 Co-activator (AID 2283354);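 further: hits raise the complementation signal above DMSO so AC50 marks enhancers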
Androgen Receptor/SRC-1 Co-activator, AR (gene 367), sequence (P10275 whole entry, looked up): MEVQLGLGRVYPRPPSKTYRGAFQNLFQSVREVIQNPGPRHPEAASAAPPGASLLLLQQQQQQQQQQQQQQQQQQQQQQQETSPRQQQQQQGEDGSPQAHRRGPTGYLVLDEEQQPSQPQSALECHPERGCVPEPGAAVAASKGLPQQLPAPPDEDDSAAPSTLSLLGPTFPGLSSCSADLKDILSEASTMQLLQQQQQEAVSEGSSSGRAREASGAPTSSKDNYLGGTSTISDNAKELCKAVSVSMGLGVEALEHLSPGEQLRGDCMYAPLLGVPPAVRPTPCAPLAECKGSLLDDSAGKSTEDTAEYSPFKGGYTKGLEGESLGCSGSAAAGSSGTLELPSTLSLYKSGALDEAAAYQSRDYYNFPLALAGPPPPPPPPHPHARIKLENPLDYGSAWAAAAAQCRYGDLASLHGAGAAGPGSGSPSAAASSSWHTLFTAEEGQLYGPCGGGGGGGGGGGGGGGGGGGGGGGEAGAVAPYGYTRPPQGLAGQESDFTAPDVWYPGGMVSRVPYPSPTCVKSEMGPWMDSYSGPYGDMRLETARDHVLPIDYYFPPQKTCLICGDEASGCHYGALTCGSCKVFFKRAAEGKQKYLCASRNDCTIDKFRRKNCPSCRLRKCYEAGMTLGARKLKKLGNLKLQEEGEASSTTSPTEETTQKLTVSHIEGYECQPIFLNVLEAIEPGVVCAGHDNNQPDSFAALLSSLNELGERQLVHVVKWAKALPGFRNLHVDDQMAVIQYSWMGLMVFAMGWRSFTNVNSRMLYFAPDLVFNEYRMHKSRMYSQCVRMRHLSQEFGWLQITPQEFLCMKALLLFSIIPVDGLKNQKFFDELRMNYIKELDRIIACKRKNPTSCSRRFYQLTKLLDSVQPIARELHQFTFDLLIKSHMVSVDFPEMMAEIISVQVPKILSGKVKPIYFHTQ
Method in brief: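 Reconstituted split-Venus YFP signal from AR–SRC-1 interaction, read by imaging 8 h post-dose in stable HEK293T lines. The 488 nm nucleus-to-cytoplasm ratio (≥400 cells/image) was fitted upward against DMSO.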

[9] = biological target: Nuclear receptor subfamily 1 group I member 2 (Homo sapiens) (UniProt O75469); assay: NVS_NR_hPXR: NovaScreen (NVS) Nuclear Receptor Binding Assay for human Pregnane X Receptor (PXR) (AID 2283365);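 further: a drop in FRET signal versus DMSO baseline means the compound binds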
Nuclear receptor subfamily 1 group I member 2 (Homo sapiens), sequence (O75469 whole entry, looked up): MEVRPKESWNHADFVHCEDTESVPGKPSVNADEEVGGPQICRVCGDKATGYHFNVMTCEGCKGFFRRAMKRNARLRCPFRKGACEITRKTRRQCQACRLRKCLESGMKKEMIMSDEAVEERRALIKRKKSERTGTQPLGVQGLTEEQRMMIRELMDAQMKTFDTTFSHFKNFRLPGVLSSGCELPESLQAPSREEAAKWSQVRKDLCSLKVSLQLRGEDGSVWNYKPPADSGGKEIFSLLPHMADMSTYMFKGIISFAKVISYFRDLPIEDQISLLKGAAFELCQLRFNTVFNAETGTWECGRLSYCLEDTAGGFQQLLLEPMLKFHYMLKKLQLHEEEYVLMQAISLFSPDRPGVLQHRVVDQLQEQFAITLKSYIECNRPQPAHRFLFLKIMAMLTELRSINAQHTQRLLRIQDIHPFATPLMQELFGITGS
Method in brief: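 Binding was measured by time-resolved fluorescence resonance energy transfer after a 2 h exposure of extracted human PXR protein without cells. Compounds were first tested at 25 uM in duplicate, with concentration series for actives; DMSO defined baseline.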

[10] = biological target: human Thyroid Receptor Alpha (TRa), THRA (gene 7067) (UniProt P10827); assay: NVS_NR_hTRa_Antagonist: NovaScreen (NVS) Nuclear Receptor Binding Assay for human Thyroid Receptor Alpha Antagonism (TRa) (AID 2283362);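 further: activity is loss of signal relative to DMSO baseline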
Method in brief: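 Chemicals were first screened in duplicate at 25 uM, then actives were retested in concentration series. Binding to the extracted receptor was measured 1 h after dosing by AlphaLISA chemiluminescence, with decreased signal versus DMSO scored as activity.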

[11] = biological target: rat Serotonin Transporter (SERT), Slc6a4 (gene 25553) (UniProt P31652); assay: NVS_TR_rSERT: NovaScreen (NVS) Transporter Assay for rat Serotonin Transporter (SERT) (AID 2283375)
rat Serotonin Transporter (SERT), Slc6a4 (gene 25553), sequence (P31652 whole entry, looked up): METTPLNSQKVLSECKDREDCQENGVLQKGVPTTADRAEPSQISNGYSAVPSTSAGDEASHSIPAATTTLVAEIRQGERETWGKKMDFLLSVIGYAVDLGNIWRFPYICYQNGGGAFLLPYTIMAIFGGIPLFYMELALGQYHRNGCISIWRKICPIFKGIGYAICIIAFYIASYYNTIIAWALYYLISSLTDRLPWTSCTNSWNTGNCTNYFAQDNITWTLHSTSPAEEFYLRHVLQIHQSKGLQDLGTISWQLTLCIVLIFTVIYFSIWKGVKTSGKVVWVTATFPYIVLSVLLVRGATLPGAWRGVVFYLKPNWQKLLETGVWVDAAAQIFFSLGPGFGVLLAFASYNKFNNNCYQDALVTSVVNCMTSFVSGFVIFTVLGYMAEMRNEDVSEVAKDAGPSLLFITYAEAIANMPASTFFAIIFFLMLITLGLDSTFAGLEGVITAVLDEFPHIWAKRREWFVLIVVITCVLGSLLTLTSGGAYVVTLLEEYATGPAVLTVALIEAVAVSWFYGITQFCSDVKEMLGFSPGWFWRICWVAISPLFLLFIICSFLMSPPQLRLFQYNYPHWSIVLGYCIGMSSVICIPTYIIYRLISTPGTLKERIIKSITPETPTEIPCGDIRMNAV
Method in brief: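 Steps: rat forebrain membranes dosed with chemical (25 uM duplicate primary; concentration series for actives); 1 h incubation; labelled ligand bound, filtered, counted by scintillation. Activity scored as signal loss vs DMSO.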

[12] = biological target: guinea pig Sigma Receptor, Non-selective Binding, SIGMAR1 (gene 100135589) (UniProt Q60492); assay: NVS_OR_gSIGMA_NonSelective: NovaScreen (NVS) Nuclear Receptor Binding Assay for guinea pig Sigma Receptor, Non-selective Binding (AID 2283367)
guinea pig Sigma Receptor, Non-selective Binding, SIGMAR1 (gene 100135589), sequence (Q60492 whole entry, looked up): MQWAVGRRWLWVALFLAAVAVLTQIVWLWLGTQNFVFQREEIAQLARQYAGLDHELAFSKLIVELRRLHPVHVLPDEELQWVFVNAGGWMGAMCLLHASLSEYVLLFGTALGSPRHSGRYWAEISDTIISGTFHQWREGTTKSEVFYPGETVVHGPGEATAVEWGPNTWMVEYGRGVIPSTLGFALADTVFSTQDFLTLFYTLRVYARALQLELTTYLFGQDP
Method in brief: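 Guinea pig brain membrane sigma sites were labelled with a radioligand, and bound radioactivity was counted after filtration 1 h post-dose. Compounds were screened at 25 uM in duplicate, then retested as concentration series when active.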

[13] = biological target: mouse Estrogen Receptor alpha (Era), Esr1 (gene 13982) (UniProt P19785); assay: NVS_NR_mERa: NovaScreen (NVS) Nuclear Receptor Binding Assay for mouse Estrogen Receptor alpha (Era) (AID 2283378);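 further: hit means loss of bound radioligand signal relative to DMSO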
Method in brief: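 Test chemicals competed against a specific radioligand for binding to cell-free mouse Era. Duplicate wells at 25 uM were read 18 hours later by filter-based radiodetection, with loss of signal against DMSO scored as activity.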

[14] = biological target: human Norepinephrine Transporter (NET), SLC6A2 (gene 6530) (UniProt P23975); assay: NVS_TR_hNET: NovaScreen (NVS) Transporter Assay for human Norepinephrine Transporter (NET) (AID 2283377);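 further: cell-free membrane protein extracted from CHO cells expressing human NET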;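 on AC50: displacement of radioligand from human NET seen as loss of scintillation signal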
human Norepinephrine Transporter (NET), SLC6A2 (gene 6530), sequence (P23975 whole entry, looked up): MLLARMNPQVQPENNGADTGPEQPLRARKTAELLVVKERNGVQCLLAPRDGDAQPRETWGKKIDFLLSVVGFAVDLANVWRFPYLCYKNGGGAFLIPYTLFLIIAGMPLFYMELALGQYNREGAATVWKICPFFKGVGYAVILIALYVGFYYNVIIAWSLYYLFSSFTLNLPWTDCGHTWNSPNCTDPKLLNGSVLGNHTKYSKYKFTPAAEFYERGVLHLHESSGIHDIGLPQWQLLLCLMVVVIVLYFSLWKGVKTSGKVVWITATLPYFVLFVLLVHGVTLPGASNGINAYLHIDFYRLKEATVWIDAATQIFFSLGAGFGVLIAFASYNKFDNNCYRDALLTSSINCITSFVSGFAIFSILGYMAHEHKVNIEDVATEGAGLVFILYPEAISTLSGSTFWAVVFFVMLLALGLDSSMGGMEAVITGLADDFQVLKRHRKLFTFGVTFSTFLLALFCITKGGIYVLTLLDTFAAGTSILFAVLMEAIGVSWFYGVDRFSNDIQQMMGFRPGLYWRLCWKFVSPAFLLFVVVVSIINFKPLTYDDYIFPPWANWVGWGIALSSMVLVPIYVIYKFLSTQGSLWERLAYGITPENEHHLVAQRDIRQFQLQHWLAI
Method in brief: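 Single-concentration duplicate screen at 25 uM, then concentration-response for actives; displacement of specific radioligand from human NET in CHO membrane extracts, filter-based scintillation detection at 1 h relative to DMSO.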

[15] = biological target: human Dopamine Transporter (DAT), SLC6A3 (gene 6531) (UniProt Q01959); assay: NVS_TR_hDAT: NovaScreen (NVS) Transporter Assay for human Dopamine Transporter (DAT) (AID 2283374);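 further: activity means loss of bound radioligand signal relative to DMSO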
Method in brief: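 Duplicate single-point screening at 25 uM preceded concentration-series follow-up of actives. Binding was measured by competitive displacement of a radioligand from DAT protein, filter-counted by scintillation 1 h after dosing. Decrease relative to DMSO taken as activity.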

[16] = biological target: Glucocorticoid receptor (Homo sapiens) (UniProt P04150); assay: NVS_NR_hGR: NovaScreen (NVS) Nuclear Receptor Binding Assay for human Glucocorticoid Receptor (GR) (AID 2283363);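 on AC50: activity is loss of specific radioligand binding signal relative to DMSO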
Glucocorticoid receptor (Homo sapiens), sequence (P04150 whole entry, looked up): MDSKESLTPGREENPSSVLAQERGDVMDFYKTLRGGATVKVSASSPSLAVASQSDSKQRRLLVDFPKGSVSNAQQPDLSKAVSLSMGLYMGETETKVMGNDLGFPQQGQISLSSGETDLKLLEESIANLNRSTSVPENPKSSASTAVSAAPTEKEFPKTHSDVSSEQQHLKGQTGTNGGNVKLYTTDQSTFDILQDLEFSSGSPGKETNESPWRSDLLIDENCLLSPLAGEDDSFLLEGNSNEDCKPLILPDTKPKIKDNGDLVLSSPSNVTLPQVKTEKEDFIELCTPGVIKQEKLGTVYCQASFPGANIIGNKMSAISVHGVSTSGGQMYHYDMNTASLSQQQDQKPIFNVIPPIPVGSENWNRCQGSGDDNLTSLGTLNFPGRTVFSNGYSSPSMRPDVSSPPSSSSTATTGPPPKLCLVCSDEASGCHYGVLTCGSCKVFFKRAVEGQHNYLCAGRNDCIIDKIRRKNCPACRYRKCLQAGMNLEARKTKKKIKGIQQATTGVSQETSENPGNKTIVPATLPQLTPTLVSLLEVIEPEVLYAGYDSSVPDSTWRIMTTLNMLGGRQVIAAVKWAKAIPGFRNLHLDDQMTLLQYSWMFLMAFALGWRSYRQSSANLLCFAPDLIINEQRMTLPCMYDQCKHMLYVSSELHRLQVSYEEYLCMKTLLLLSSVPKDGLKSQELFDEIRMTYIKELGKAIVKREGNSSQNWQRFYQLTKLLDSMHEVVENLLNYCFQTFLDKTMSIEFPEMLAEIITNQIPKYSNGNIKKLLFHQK
Method in brief: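 Compounds first tested in duplicate at 25 uM, actives followed up in concentration series. Binding to extracted GR protein measured as competitive radioligand displacement, filter scintillation read 16 h post-dosing, normalised to DMSO.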

In the case of `CC(=O)C=CC1=C(C)CCCC1(C)C`, the outcome [1] is reported as “inactive”, the outcome [2] is reported as “inactive” and the outcome [3] is reported as “inactive”. The outcome [4] was “inactive”.
`CCCCCCCCCCCCCCCC(=O)O` was tested, and the outcome [5] was “inactive”, the outcome [6] was “inactive” and the outcome [7] was “inactive”.
`CCCCCCCCCCCCCCCCCC(=O)OCC(CC)CCCC` (stereo unspecified) was tested, and the outcome [5] was “inactive” and the outcome [7] was “inactive”.
`O=c1cc(-c2ccccc2)oc2cc(O)cc(O)c12` was tested, and the outcome [8] was “inactive”, the AC50 [5] was 7.09 µM (active) and the outcome [9] was “inactive”. For the same compound, the AC50 [7] was 11 µM (active).
`CN(C)CCCN` was tested, and the outcome [1] was “inactive”, the outcome [2] was “inactive” and the outcome [3] was “inactive”. The outcome [4] was “inactive”.
`Cc1ccc(C(C)C)cc1O` was tested, and the AC50 [5] was 63.6 µM (active) and the outcome [7] was “inactive”.
For `CCC(=O)/C=C/C1C(C)=CCCC1(C)C` (stereo unspecified), the outcome [5] was “inactive”, the outcome [9] was “inactive” and the outcome [7] was “inactive”.
`CCCCCCCCCCCCCCCC(=O)OC[C@H](O)[C@H]1OC(=O)C(O)=C1O` was tested, and the outcome [1] was “inactive”, the outcome [8] was “inactive” and the outcome [10] was “inactive”. For the same compound, the outcome [9] was “inactive”, the outcome [3] was “inactive” and the outcome [4] was “inactive”.
In the case of `Cc1cccc(C)c1C`, the outcome [11] is reported as “inactive”.
For `NCCNCCN`, the outcome [7] was “inactive”.
`c1ccc2sc(SN(C3CCCCC3)C3CCCCC3)nc2c1` was tested, and the AC50 [12] was 5.3 µM (active).
With `CCCc1c(OCCCOc2ccc(OCC(=O)O)cc2)ccc(C(C)=O)c1O` the outcome [13] was “inactive”.
In the case of `Nc1cc([N+](=O)[O-])ccc1Cl`, the outcome [14] is reported as “inactive”.
With `C=O` the outcome [5] was “inactive” and the outcome [7] was “inactive”.
With `C[Si](O[Si](C)(C)C)O[Si](C)(C)C` the outcome [5] was “inactive” and the outcome [7] was “inactive”.
`COc1cc2ncnc(Nc3cccc(Cl)c3)c2cc1OC` was tested, and the AC50 [14] was 1.77 µM (active).
In the case of `CSc1nc(NC2CC2)nc(NC(C)(C)C)n1`, the AC50 [9] is reported as 3.05 µM (active).
For `O=C(O)c1ccc([N+](=O)[O-])cc1`, the outcome [5] was “inactive” and the outcome [7] was “inactive”.
`CNC[C@H](O)c1cccc(O)c1` was tested, and the AC50 [15] was 25 µM (active).
`CC(C)CCCCCCCOC(=O)c1ccc(C(=O)OCCCCCCCC(C)C)c(C(=O)OCCCCCCCC(C)C)c1` was tested, and the outcome [5] was “inactive” and the outcome [7] was “inactive”.
For `CC1=CC(=O)NS(=O)(=O)O1`, the outcome [7] was “inactive”.
In the case of `O=C(O)CCCCCCCC(=O)O`, the outcome [5] is reported as “inactive” and the outcome [7] is reported as “inactive”.
With `CC1(C)[C@@H]2CC[C@@]1(C)[C@H](O)C2` the outcome [7] was “inactive”.
`C=CC(C)(O)CCC=C(C)CCC=C(C)C` (stereo unspecified) was tested, and the outcome [5] was “inactive” and the outcome [7] was “inactive”.
With `O=C[C@@H](O)[C@H](O)[C@H](O)CO` the outcome [5] was “inactive” and the outcome [7] was “inactive”.
With `CCCCCCCCCCN` the outcome [5] was “inactive” and the outcome [7] was “inactive”.
In the case of `O=C1OC2(c3cc(Br)c(O)c(Br)c3Oc3c2cc(Br)c(O)c3Br)c2c(Cl)c(Cl)c(Cl)c(Cl)c21`, the AC50 [16] is reported as 3.83 µM (active).
With `Cc1ccc(O)c(C(C)(C)C)c1` the AC50 [15] was 25 µM (active).
With `O=C1C(c2[nH]c3ccc(S(=O)(=O)O)cc3c2O)=Nc2ccc(S(=O)(=O)O)cc21` the outcome [7] was “inactive”.
For `Cc1ccc(C=O)cc1`, the outcome [16] was “inactive”.
In the case of `C=CC[N+](C)(C)CC=C`, the outcome [5] is reported as “inactive” and the outcome [7] is reported as “inactive”.
In the case of `CC1(C)C(=O)N(Br)C(=O)N1Cl`, the outcome [5] is reported as “inactive” and the outcome [7] is reported as “inactive”.
For `COc1cc(C(C)(C)C)c(O)c(C(C)(C)C)c1`, the outcome [6] was “inactive” and the outcome [9] was “inactive”.
With `CC(C)C[C@H]1C(=O)N2CCC[C@H]2[C@]2(O)O[C@](NC(=O)[C@@H]3C=C4c5cccc6[nH]c(Br)c(c56)C[C@H]4N(C)C3)(C(C)C)C(=O)N12` the AC50 [16] was 1.44 µM (active) and the AC50 [9] was 1.04 µM (active).
With `CCn1c2ccccc2c2cc(N)ccc21` the AC50 [12] was 12.3 µM (active), the AC50 [11] was 39.3 µM (active) and the AC50 [14] was 12.3 µM (active).
With `CC(C)=CCO` the outcome [12] was “inactive”.
With `O=P(c1ccccc1)(c1ccccc1)c1ccccc1` the AC50 [12] was 6.83 µM (active).
With `NC(=O)NC1NC(=O)NC1=O` (stereo unspecified) the outcome [9] was “inactive”.
In the case of `CC(C)=CCC[C@](C)(O)[C@@H]1CC=C(C)CC1`, the outcome [5] is reported as “inactive” and the outcome [7] is reported as “inactive”.
With `O=C=NC1CCC(CC2CCC(N=C=O)CC2)CC1` (stereo unspecified) the AC50 [12] was 16.5 µM (active) and the outcome [11] was “inactive”.
